Here are results for 5 molecules from PubChem BioAssay.

Structures are written as SMILES. Calls of active or inactive are those of the source.

Test [1] is described as follows: optical density shifts of acrAB sulA E. coli – strain DRC41, OD650, 48 h, E. coli filamentation inducer project, primary screen (AID 1152).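 Also: E. coli MC1000 strain DRC41 lacking acrAB efflux pump and sulA.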 The settings on record: higher = more signal, called active from +8 up or from −8 down.
Test [2] is described as follows: probe aLefty1 binding on compound microarray – biochemical, small-molecule microarray, 635/667 nm fluorescence, primary screen (AID 1153).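 Also: score merges spot fluorescence with signal-to-noise ratio from the scanned slide images.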 To be noted: higher = more signal.
Test [3] in a line: plasmodial surface anion channel blockers, osmotic lysis – cell-based, P. falciparum Indochina, OD700, 1 h, primary screen (AID 1154). The settings on record: P. falciparum Indochina infected RBC osmotic lysis, higher = more signal, called active from +8 up or from −8 down.
Test [4] can be described thus: plasmodial surface anion channel blockers, osmotic lysis – cell-based, P. falciparum Indochina, OD700, 2 h, primary screen (AID 1155).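 Also: lysis reports solute entry through the parasite surface anion channel PSAC.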 To be noted: P. falciparum Indochina infected erythrocytes, higher = more signal, called active from +8 up or from −8 down.
The nature of test [5]: changes in parasitized red cell lysis, either direction – P. falciparum Indochina, OD700, 3 h, PSAC antagonist project, primary screen (AID 1156). To be noted: P. falciparum-infected erythrocytes, osmotic lysis, higher = more signal, called active from +8 up or from −8 down.
Test [6] in a line: plasmodial surface anion channel blockers, osmotic lysis – cell-based, P. falciparum Indochina, OD700, 18 h, primary screen (AID 1157). To be noted: P. falciparum Indochina infected erythrocytes, osmotic lysis OD700, 18 h; higher = more signal, called active from +8 up or from −8 down.
The nature of test [7]: S6 kinase pathway phospho-S6 level changes – cell-based, A549, cytoblot, luminescence, serum-stimulated, primary screen (AID 1158).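 Also: serum-stimulated A549 lung adenocarcinoma cells; signal is phosphorylated S6 detected by cytoblot immunostaining with HRP secondary.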 The settings on record: 5 h, higher = more signal.
For test [8], the target named is NADPH oxidase 2 (Homo sapiens) (UniProt P04839). In words: compounds shifting NOX2 Amplex Red fluorescence – cell-based, HEK293-NOX2, PMA-stimulated, NOX inhibitor project, primary screen (AID 1159). Also: test concentration not given here. The settings on record: 45 min, higher = more signal, called active from +8 up or from −8 down.
Test [9] deals with NADPH oxidase 4 (Homo sapiens) (UniProt Q9NPH5). The test can be described thus: compounds shifting NOX4 Amplex Red fluorescence – cell-based, HEK293-NOX4, tetracycline-induced, NOX inhibitor project, primary screen (AID 1160). To be noted: HEK293-NOX4, Amplex Red H2O2 fluorescence, 45 min; higher = more signal, called active from +8 up or from −8 down.
For test [10], the target named is NADPH oxidase 5 (Homo sapiens) (UniProt Q96PH1). In words: compounds shifting NOX5 Amplex Red fluorescence – cell-based, HEK293-NOX5, NOX inhibitor project, primary screen (AID 1161). The settings on record: HEK293-NOX5, ionomycin, 45 min, higher = more signal.
Test [11] can be described thus: compound effects on lung adenocarcinoma cell viability – A549, calcein-AM fluorescence, 48 h, basal, profiling panel (AID 1162). Also: test concentration not given here. The settings on record: higher = more signal.
The nature of test [12]: compound effects on differentiated 3T3-L1 adipocyte viability – cell-based, 3T3-L1 adipocytes, calcein-AM fluorescence, 48 h, basal, profiling panel (AID 1163). Also: test concentration not given here. To be noted: 3T3-L1 adipocytes viability, higher = more signal.
Test [13] is described as follows: compound effects on hepatocellular carcinoma cell viability – HepG2, calcein-AM fluorescence, 48 h, basal, profiling panel (AID 1164). Also: test concentration not given here. The settings on record: higher = more signal.
Test [14] is described as follows: compound effects on multiple myeloma cell viability – MM1S, calcein-AM fluorescence, 48 h, basal, profiling panel (AID 1165).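 Also: viability of MM1S multiple myeloma cells under basal unstimulated conditions; test concentration not given here.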 The settings on record: higher = more signal.
A short description of test [15]: calcein-AM signal in unstimulated myeloma cells – cell-based, calcein-AM fluorescence, 48 h, PK04 Diversity Set, profiling panel (AID 1166).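 Also: cells grown under basal conditions without added stimulus; test concentration not given here.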 To be noted: RPMI8226 myeloma viability, higher = more signal.
A short description of test [16]: JC-1 mitochondrial signal, unstimulated HepG2 cells – cell-based, JC-1 fluorescence, 24 h, 100 nL compound, profiling panel (AID 1167). Also: test concentration not given here. The settings on record: HepG2 mitochondrial potential, higher = more signal.
Test [17] in a line: JC-1 mitochondrial signal, unstimulated adipocytes – cell-based, JC-1 fluorescence, 3T3-L1 adipocytes, 24 h, 100 nL compound, profiling panel (AID 1168). Also: test concentration not given here. The settings on record: JC-1 mitochondrial fluorescence, higher = more signal, called active from +8 up or from −8 down.
Test [18] in a line: JC-1 mitochondrial signal, unstimulated myeloma cells – cell-based, JC-1 fluorescence, RPMI8226, 24 h, 100 nL compound, profiling panel (AID 1169). Also: test concentration not given here. To be noted: JC-1 mitochondrial potential fluorescence, higher = more signal.
Test [19] in a line: JC-1 mitochondrial signal, unstimulated MM1S myeloma – cell-based, JC-1 fluorescence, 24 h, 100 nL compound, profiling panel (AID 1170). Also: test concentration not given here. The settings on record: MM1S mitochondrial potential, higher = more signal.
The nature of test [20]: resazurin metabolic signal in A549 cells – cell-based, resazurin fluorescence, 24 h, PK04 Diversity Set, profiling panel (AID 1171). Also: test concentration not given here. The settings on record: A549 viability, higher = more signal, called active from +8 up or from −8 down. In general terms: Resazurin is reduced to fluorescent resorufin, in cell work by metabolically active cells.

NADPH oxidase 4 (Homo sapiens), sequence (Q9NPH5 whole entry, looked up): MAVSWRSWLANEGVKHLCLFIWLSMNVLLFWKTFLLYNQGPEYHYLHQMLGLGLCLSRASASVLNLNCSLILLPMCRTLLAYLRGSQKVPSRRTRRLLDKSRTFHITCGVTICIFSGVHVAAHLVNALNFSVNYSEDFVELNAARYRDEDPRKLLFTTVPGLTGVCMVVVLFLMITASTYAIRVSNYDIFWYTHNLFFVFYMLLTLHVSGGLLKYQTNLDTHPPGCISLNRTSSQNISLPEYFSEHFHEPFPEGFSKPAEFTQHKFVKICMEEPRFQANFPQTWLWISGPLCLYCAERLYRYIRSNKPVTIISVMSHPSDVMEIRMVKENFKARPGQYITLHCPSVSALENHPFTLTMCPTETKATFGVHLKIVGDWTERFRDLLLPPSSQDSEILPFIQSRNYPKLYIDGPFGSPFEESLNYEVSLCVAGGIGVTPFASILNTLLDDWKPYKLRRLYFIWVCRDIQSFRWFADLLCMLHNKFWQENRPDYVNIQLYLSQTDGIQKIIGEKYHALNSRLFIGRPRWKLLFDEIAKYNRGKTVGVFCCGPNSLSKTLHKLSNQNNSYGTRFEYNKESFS
NADPH oxidase 2 (Homo sapiens), sequence (P04839 whole entry, looked up): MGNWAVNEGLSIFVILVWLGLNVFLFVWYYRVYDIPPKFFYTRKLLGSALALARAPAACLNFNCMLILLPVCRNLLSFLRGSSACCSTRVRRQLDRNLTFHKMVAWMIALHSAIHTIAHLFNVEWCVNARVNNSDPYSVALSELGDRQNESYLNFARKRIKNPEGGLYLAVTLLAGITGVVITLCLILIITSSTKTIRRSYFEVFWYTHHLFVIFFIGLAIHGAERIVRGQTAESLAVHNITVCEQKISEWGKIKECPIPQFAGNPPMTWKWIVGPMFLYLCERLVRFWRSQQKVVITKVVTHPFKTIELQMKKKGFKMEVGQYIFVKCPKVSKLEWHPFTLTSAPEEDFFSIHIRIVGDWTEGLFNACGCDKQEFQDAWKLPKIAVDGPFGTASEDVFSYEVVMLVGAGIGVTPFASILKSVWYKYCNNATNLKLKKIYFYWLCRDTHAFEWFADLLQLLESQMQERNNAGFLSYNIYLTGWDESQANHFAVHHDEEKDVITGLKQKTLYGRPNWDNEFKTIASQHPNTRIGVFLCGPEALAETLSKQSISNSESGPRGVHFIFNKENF
NADPH oxidase 5 (Homo sapiens), sequence (Q96PH1 whole entry, looked up): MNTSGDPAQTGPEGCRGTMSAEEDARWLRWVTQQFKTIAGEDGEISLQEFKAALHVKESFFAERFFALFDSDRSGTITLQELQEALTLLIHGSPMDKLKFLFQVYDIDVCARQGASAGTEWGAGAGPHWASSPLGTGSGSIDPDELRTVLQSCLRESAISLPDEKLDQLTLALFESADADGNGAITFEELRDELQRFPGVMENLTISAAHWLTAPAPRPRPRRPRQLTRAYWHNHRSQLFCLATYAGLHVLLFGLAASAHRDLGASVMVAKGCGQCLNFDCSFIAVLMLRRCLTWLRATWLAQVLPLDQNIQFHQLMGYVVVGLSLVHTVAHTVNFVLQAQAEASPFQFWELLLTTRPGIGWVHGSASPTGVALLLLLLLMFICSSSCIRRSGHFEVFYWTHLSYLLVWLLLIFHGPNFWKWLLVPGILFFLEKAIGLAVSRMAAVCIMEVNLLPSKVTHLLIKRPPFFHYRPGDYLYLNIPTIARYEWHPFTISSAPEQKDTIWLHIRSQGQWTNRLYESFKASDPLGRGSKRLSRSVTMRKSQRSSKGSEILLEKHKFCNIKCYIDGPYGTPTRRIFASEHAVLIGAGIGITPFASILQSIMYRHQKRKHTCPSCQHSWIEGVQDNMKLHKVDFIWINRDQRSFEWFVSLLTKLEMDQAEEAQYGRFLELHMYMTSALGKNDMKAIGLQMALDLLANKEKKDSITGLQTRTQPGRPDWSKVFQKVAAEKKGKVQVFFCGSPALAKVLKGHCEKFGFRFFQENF

Consider `CC(=O)NCCCC[C@@H]1NC(=O)[C@H]2C[C@@H](C(=O)NCCCCCNC(=O)CS)[C@@H](c3ccc(O)cc3)N2C1=O`, for which the z-score was -0.0078 (inactive) in [1]; 1.94 (inactive) in [3]; 0.811 (inactive) in test [4]; -0.952 (inactive) in test [5]; 0.425 (inactive) in test [6]; -0.591 in test [7]. The z-score in test [8] was 0.772 (inactive); in [9], -2.06 (inactive); in [10], -0.294; in test [11] it was 0.489; in test [12], 0.102; in test [13], 0.0041. Further, the z-score in test [14] is -1.41; in [15], 0.102; in [16], 0.231; in test [17] it was -0.729 (inactive); in test [18] it was 0.698; in test [19], 0.612. Moreover, the z-score in [20] is -0.187 (inactive). In [2], this molecule returned a composite z-score of -0.12.
As to `COc1cc2c(cc1O)C=[N+](Cc1cc3c(cc1Br)OCO3)CC2`, the z-score was -0.167 (inactive) in [1]; 3 (inactive) in [3]; 0.472 (inactive) in test [4]; 2.26 (inactive) in test [5]; 0.154 (inactive) in [6]; -0.273 in [7]. For the same molecule, the z-score was -3.59 (inactive) in [8]; -2.72 (inactive) in test [9]; -3.37 in test [10]; -0.103 in test [11]; 0.626 in test [12]; -0.958 in test [13]. The z-score in test [14] was 0.343; in [15], -0.109; in test [16], -0.375; in test [17], -0.935 (inactive); in test [18] it was 0.108; in [19] it was -0.374. Further, the z-score in test [20] was -0.698 (inactive). This molecule showed a composite z-score in [2] of -0.237.
Take `CC(C)CN1C(=O)[C@@]2(c3ccc([N+](=O)[O-])cc3)CC(=O)N(C3CCCCC3)[C@@H]2c2ccc(CO)cc21`: the z-score was 0.511 (inactive) in [1]; 0.531 (inactive) in test [3]; 0.437 (inactive) in test [4]; 0.0909 (inactive) in test [5]; 0.523 (inactive) in [6]; -0.277 in test [7]. Moreover, the z-score in test [8] was -0.717 (inactive); in test [9], -0.778 (inactive); in [10], -0.209; in test [11] it was -0.651; in [12], 0.16; in test [13], -0.403. Further, the z-score in test [14] is 0.246; in test [15], 0.0529; in test [16] it was 0.0665; in [17], -0.339 (inactive); in [18], 0.603; in test [19], -0.214. In test [20], the z-score was -0.881 (inactive). In test [2], this molecule had a composite z-score of -0.191.
Consider `C=CCNC(=O)[C@H]1[C@@H]2C(=O)O[C@@H](c3ccccc3)[C@@H](c3ccccc3)N2[C@@H](c2ccc(OCCO)cc2)[C@]12C(=O)Nc1ccc(C#CCC(C(=O)OC)C(=O)OC)cc12`, for which the z-score in test [1] was -0.283 (inactive); in test [3], 3.01 (inactive); in [4] it was 0.664 (inactive); in [5], -0.291 (inactive); in test [6], 0.117 (inactive); in test [7], -0.602. The z-score in [8] was 1.48 (inactive); in [9], 1.21 (inactive); in test [10] it was 0.45; in [11], -0.505; in test [12], 0.208; in test [13], 0.349. Further, the z-score in test [14] is -1.46; in test [15], -3.36; in test [16], -0.232; in [17] it was 0.97 (inactive); in test [18] it was -0.817; in [19], -1.12. Also, the z-score in test [20] was 0.149 (inactive). In addition, the composite z-score in [2] was determined as 0.128.
`COCCCNC(=O)[C@]1(Cc2ccccc2)N=C(c2ccc(OCCCO)cc2)O[C@@H]1c1ccccc1CN=[N+]=[N-]`: the z-score in test [1] was 1.41 (inactive); in test [3], 27.1 (active); in test [4], 18.1 (active); in [5] it was 1.44 (inactive); in test [6], 2.62 (inactive); in test [7], 2.35. In addition, the z-score in [8] is -0.158 (inactive); in test [9], 1.26 (inactive); in test [10] it was 2.44; in test [11] it was 1.16; in test [12], 0.52; in [13], 1.57. Further, the z-score in test [14] was -0.488; in [15] it was -2.52; in test [16], 2.15; in test [17], -0.0892 (inactive); in [18] it was -0.985; in test [19] it was -0.712. In test [20], the z-score was -1.43 (inactive). In test [2], this molecule returned a composite z-score of 0.401.
